# Data published in PubChem BioAssay AID1159580 (chemical genetic matrix, 2015).
# Where “and” joins values, the source holds several entries; their conditions need not be identical. Equal values may be shown once. About 2,000 (36%) of roughly 5,500 compounds were called active. Another 18% or so got no clear call; they are omitted. This is one part of the list. Values without a mark were called inactive. Rule as the data show it: active = normalized growth mostly below about 0.91 (no sharp cut-off); inconclusive = no clear call, values can overlap the other calls; inactive = mostly above about 0.92.
# Assay: chemical genetic growth profiling, strain panel (AID 1159580);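 also: tested at 20 µM; growth read once vehicle control cultures reached saturation at 30 °C; 1 = growth at the plate median or of vehicle wells; lower values mean less growth of the strain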
# Settings: S. cerevisiae deletion strains, growth OD
smiles,measurement,setting,value
COc1ccc2c(c1)OC[C@@H](Cc1ccc(OC)c(OC)c1)[C@H]2O,normalized growth,"locus YAL013W, strain DEP1, active compounds read low",0.986
same,normalized growth,"locus YAL021C, strain ccr4, active compounds read low",0.993
same,normalized growth,"locus YAL026C, strain drs2, active compounds read low",1.02
same,normalized growth,"locus YAL030W, strain snc1, active compounds read low",1.01
same,normalized growth,"locus YBL061C, strain skt5, active compounds read low",1
same,normalized growth,"locus YBR009C, strain hhf1, active compounds read low",0.993
same,normalized growth,"locus YBR021W, strain FUR4, active compounds read low",1.06
same,normalized growth,"locus YBR023C, strain chs3, active compounds read low",0.999
same,normalized growth,"locus YBR171W, strain sec66, active compounds read low",1.01
same,normalized growth,"locus YBR229C, strain ROT2, active compounds read low",1
same,normalized growth,"locus YBR231C, strain swc5, active compounds read low",1.01
same,normalized growth,"locus YBR279W, strain paf1, active compounds read low",1.02
same,normalized growth,"locus YCL011C, strain gbp2, active compounds read low",1.01
same,normalized growth,"locus YCL016C, strain dcc1, active compounds read low",1
same,normalized growth,"locus YCL029C, strain bik1, active compounds read low",0.953
same,normalized growth,"locus YCL061C, strain MRC1, active compounds read low",0.98
same,normalized growth,"locus YCL069W, strain vba3, active compounds read low",1.01
same,normalized growth,"locus YCR088W, strain abp1, active compounds read low",0.999
same,normalized growth,"locus YDL005C, strain med2, active compounds read low",0.999
same,normalized growth,"locus YDL035C, strain GPR1, active compounds read low",0.984
same,normalized growth,"locus YDL040C, strain nat1, active compounds read low",0.991
same,normalized growth,"locus YDL074C, strain BRE1, active compounds read low",0.995
same,normalized growth,"locus YDL101C, strain DUN1, active compounds read low",1
same,normalized growth,"locus YDL134C, strain PPH21, active compounds read low",1.06
same,normalized growth,"locus YDL185W, strain tfp1, active compounds read low",0.943
same,normalized growth,"locus YDL192W, strain arf1, active compounds read low",0.967
same,normalized growth,"locus YDR001C, strain nth1, active compounds read low",1
same,normalized growth,"locus YDR069C, strain doa4, active compounds read low",0.992
same,normalized growth,"locus YDR101C, strain arx1, active compounds read low",0.981
same,normalized growth,"locus YDR137W, strain rgp1, active compounds read low",0.806 (active)
same,normalized growth,"locus YDR159W, strain sac3, active compounds read low",0.939
same,normalized growth,"locus YDR162C, strain NBP2, active compounds read low",1.01
same,normalized growth,"locus YDR195W, strain ref2",1
same,normalized growth,"locus YDR297W, strain sur2, active compounds read low",1
same,normalized growth,"locus YDR318W, strain mcm21, active compounds read low",0.981
same,normalized growth,"locus YDR334W, strain swr1, active compounds read low",1.02
same,normalized growth,"locus YDR335W, strain msn5, active compounds read low",1.01
same,normalized growth,"locus YDR388W, active compounds read low",0.969
same,normalized growth,"locus YDR392W, strain spt3, active compounds read low",0.929
same,normalized growth,"locus YDR502C, strain sam2, active compounds read low",0.983
same,normalized growth,"locus YEL003W, strain gim4, active compounds read low",1.01
same,normalized growth,"locus YEL037C, strain rad23, active compounds read low",1.01
same,normalized growth,"locus YEL061C, strain CIN8 (second series), active compounds read low",1.01
same,normalized growth,"locus YEL061C, strain CIN8, active compounds read low",0.99
same,normalized growth,"locus YER015W, strain faa2, active compounds read low",1.01
same,normalized growth,"locus YER016W, strain bim1, active compounds read low",1.01
same,normalized growth,"locus YER110C, active compounds read low",0.978
same,normalized growth,"locus YER111C, strain swi4, active compounds read low",1
same,normalized growth,"locus YER155C, strain BEM2 (second series), active compounds read low",1.01
same,normalized growth,"locus YER155C, strain BEM2, active compounds read low",0.984
same,normalized growth,"locus YER167W, strain BCK2, active compounds read low",0.957
same,normalized growth,"locus YFR010W, strain ubp6, active compounds read low",1.01
same,normalized growth,"locus YGL078C, strain dbp3, active compounds read low",0.977
same,normalized growth,"locus YGL086W, strain mad1, active compounds read low",0.989
same,normalized growth,"locus YGL167C, strain pmr1, active compounds read low",1.01
same,normalized growth,"locus YGL173C, strain kem1, active compounds read low",1.02
same,normalized growth,"locus YGL227W, strain vid30, active compounds read low",0.999
same,normalized growth,"locus YGL240W, strain doc1, active compounds read low",1.01
same,normalized growth,"locus YGL248W, strain PDE1, active compounds read low",1.03
same,normalized growth,"locus YGL253W, strain hxk2, active compounds read low",1
same,normalized growth,"locus YGR135W, strain pre9, active compounds read low",0.99
same,normalized growth,"locus YGR252W, strain gcn5, active compounds read low",1.01
same,normalized growth,"locus YHR013C, strain ard1, active compounds read low",1.01
same,normalized growth,"locus YHR027C, strain rpn1, active compounds read low",0.999
same,normalized growth,"locus YHR030C, strain SLT2, active compounds read low",0.987 and 0.938
same,normalized growth,"locus YHR079C, strain IRE1 (second series), active compounds read low",0.979
same,normalized growth,"locus YHR079C, strain IRE1, active compounds read low",0.956
same,normalized growth,"locus YHR094C, strain hxt1, active compounds read low",0.978
same,normalized growth,"locus YHR129C, strain ARP1, active compounds read low",0.994
same,normalized growth,"locus YHR142W, strain chs7, active compounds read low",0.975
same,normalized growth,"locus YHR200W, strain rpn10, active compounds read low",0.966
same,normalized growth,"locus YIL066C, strain RNR3, active compounds read low",1.01
same,normalized growth,"locus YIL073C, strain SPO22, active compounds read low",0.919
same,normalized growth,"locus YIR030C, strain dcg1, active compounds read low",0.955
same,normalized growth,"locus YJL092W, strain hpr5, active compounds read low",1.01
same,normalized growth,"locus YJL095W, strain BCK1 (second series), active compounds read low",1.01
same,normalized growth,"locus YJL095W, strain BCK1, active compounds read low",1.04 and 0.939
same,normalized growth,"locus YJL115W, strain asf1, active compounds read low",1.01
same,normalized growth,"locus YJL129C, strain trk1, active compounds read low",0.956
same,normalized growth,"locus YJL134W, strain LCB3, active compounds read low",0.991
same,normalized growth,"locus YJL154C, strain vps35, active compounds read low",1.01
same,normalized growth,"locus YJL164C, strain tpk1, active compounds read low",0.993
same,normalized growth,"locus YJL166W, strain qcr8, active compounds read low",1.01
same,normalized growth,"locus YJL168C, strain set2, active compounds read low",0.997
same,normalized growth,"locus YJL187C, strain SWE1 (second series), active compounds read low",1.01
same,normalized growth,"locus YJL187C, strain SWE1, active compounds read low",1
same,normalized growth,"locus YJR043C, strain POL32, active compounds read low",1.01
